Cycloheximide cs: counter-screen for Shiga toxin inhibitors: cycloheximide protein synthesis inhibition; hit rate 12% among 300,000; max response, %; AID 2314; cell reporter, cycloheximide protein synthesis inhibition counterscreen; in the data active = max response mostly above about 13%, no sharp cut-off; inactive = mostly below about 14%; note: read at 38.3 µM for the half of the compounds with a filed dose; 0% is about no effect
Shiga inhibitor: Shiga toxin inhibition | Vero cells, Shiga toxin protein synthesis inhibition reporter | inhibition, % at 38.7 µM | hit rate 9.2% among 290,000 | AID 2315; in the data active = inhibition mostly above about 28%, no sharp cut-off; inactive = mostly below about 43%; note: 0% is about no effect
NS1 function inh: influenza NS1 inhibition | hit rate 0.4% among 270,000 | Potency, µM (highest dose often 46.1 µM), for the others: top-dose activity, positive = more growth; note: potency is the fitted concentration of half-maximal effect; actives are rising curves; nearly all actives have a fitted effect of over 50% in size
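Read-out: OD600 growth recovery of NS1-expressing budding yeast. Cells grown overnight at 30C in -URA glucose medium, washed, resuspended and diluted 1:100 in 2% galactose assay medium, pH 6.0. Same strain lacking NS1 served as positive control.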
Pf growth 96h: inhibits malaria parasite growth, 96 h; P. falciparum luciferase reporter growth, 96 h; hit rate 6.9% among 320,000; AID 504834; Potency, µM (series often up to 28.7 µM), for inactives: top-dose activity change, negative = inhibition, hits mostly inhibitors; active = well fitted inhibition curve with a large enough effect; inconclusive = small, poorly fitted or top-dose-only effect, or another doubt; inactive = no such curve, though single readings can be large or run the other way; note: potency is the fitted concentration of half-maximal effect; % is set by controls: 0 for no effect and ±100 for the full control effect
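Compounds incubated with erythrocytes infected by luciferase-expressing P. falciparum (2% hematocrit, 0.05% parasitemia final) for 96 hours, 37 C in 5% CO2. Growth inhibition scored as decreased luciferase luminescence.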
SARS PLP yeast: SARS-CoV PLP inhibition in yeast | hit rate 0.19% among 330,000 | Potency, µM (doses to about 32.9 µM), for the others: at the highest dose activity, positive = growth rescue, hits mostly activators | S. cerevisiae expressing SARS-CoV PLpro, growth rescue; note: potency is the fitted concentration of half-maximal effect; 0% is about no effect; nearly all actives have a fitted effect of over 55% in size
Pf growth 48h: P. falciparum growth inhibition at 48 hours (one generation); P. falciparum luciferase growth in erythrocytes, 48 h; Potency, µM (titrated, usually from 28.7 µM), inactives show top-dose activity change, negative = inhibition, usual class: inhibitors; hit rate 5.9% among 310,000; AID 504832; active = well fitted inhibition curve with a large enough effect; inconclusive = small, poorly fitted or top-dose-only effect, or another doubt; inactive = no such curve, though single readings can be large or run the other way; note: potency is the fitted concentration of half-maximal effect; % is set by controls: 0 for no effect and ±100 for the full control effect
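Firefly luciferase activity from engineered P. falciparum reports growth; inhibitors lower the luminescent signal. Cultures contained 2% hematocrit erythrocytes at 0.1% final parasitemia.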
Numbers without * were called inactive; [ ] = dose if it differs, or a comment. Compounds with a hit are over-represented: about 21% of the library has one in this group of screens. Unless noted, calls come from the whole dose curve.

How did Oc1cccc(NC(=S)N=Nc2c(O)[nH]c3ccccc23)c1 do in these assays?
Cycloheximide cs: 42*; Shiga inhibitor: 62*; NS1 function inh: 3%; Pf growth 96h: -10%; SARS PLP yeast: 0%; Pf growth 48h: 11%

What do the screens show for `O=C(NNc1cccc(Cl)n1)Nc1ccccc1F`?
Cycloheximide cs: 12; Shiga inhibitor: 28; Pf growth 96h: 57%[5.75 µM]; SARS PLP yeast: -1%; Pf growth 48h: -5%

What do the screens show for `COc1ccc(CCNC(=O)CNCC2CCCCC2)cc1OC`?
Cycloheximide cs: -1; Shiga inhibitor: 22; NS1 function inh: 0%; Pf growth 96h: -28%; SARS PLP yeast: 0%; Pf growth 48h: inconclusive

Results for CCCCCCNC(=O)n1cc(F)c(=O)[nH]c1=O ?
Pf growth 96h: 2.1µM*; Pf growth 48h: 4.3µM*

Results for Cc1ccc(CNc2ccc3c(c2)ncn3C(C)C)cc1 ?
Cycloheximide cs: 36*; Shiga inhibitor: 61*; NS1 function inh: 5%; Pf growth 96h: inconclusive; SARS PLP yeast: 1%; Pf growth 48h: -14%

How did COc1cccc(/C=N/Nc2ccc(S(=O)(=O)O)cc2)c1O do in these assays?
Cycloheximide cs: 1; Shiga inhibitor: 7; NS1 function inh: 1%; Pf growth 96h: 68%; SARS PLP yeast: 0%; Pf growth 48h: 31%

What do the screens show for `COc1cc(OC)cc(-c2c(-c3cccs3)c3cc(-c4ccc(SC)cc4)ccc3n2C)c1`?
Pf growth 96h: 2.1µM*; SARS PLP yeast: 1%; Pf growth 48h: -79%

Results for CC(C)(C)c1ccc(OC(=O)c2cccnc2)cc1 ?
Cycloheximide cs: 18*; Shiga inhibitor: 20; NS1 function inh: -11%; Pf growth 96h: inconclusive; SARS PLP yeast: -30%; Pf growth 48h: -15%

Results for COC(=O)c1ccc(C(=O)N2CCCC(Nc3ccc(F)c(F)c3)C2)cc1 (configuration not stated) ?
Cycloheximide cs: -3; Shiga inhibitor: -7; NS1 function inh: -17%; Pf growth 96h: 1%; SARS PLP yeast: -5%; Pf growth 48h: 13%

What do the screens show for `COc1ccccc1NS(=O)(=O)c1cccc(C(=O)N/N=C/c2cn(-c3ccccc3)nc2-c2ccccc2)c1`?
Cycloheximide cs: 8; Shiga inhibitor: 7; NS1 function inh: inconclusive; Pf growth 96h: 2.9µM*; SARS PLP yeast: 14%; Pf growth 48h: 2.1µM*

Results for Cc1onc(-c2ccccc2Cl)c1C(=O)OCC(=O)c1c(N)n(C)c(=O)n(C)c1=O ?
Cycloheximide cs: 2; Shiga inhibitor: 18; NS1 function inh: -3%; Pf growth 96h: -15%; SARS PLP yeast: -1%; Pf growth 48h: inconclusive

How did O=C(/C=C/c1cccc(F)c1)N1CCN(c2ccccn2)CC1 do in these assays?
Cycloheximide cs: 22*; Shiga inhibitor: 43*; NS1 function inh: 5%; Pf growth 96h: -4%; SARS PLP yeast: -2%; Pf growth 48h: 20%

What do the screens show for `CCn1cc(C(=O)N2CCCc3ccccc32)c2cc(OC)c(OC)cc2c1=O`?
Cycloheximide cs: 6; Shiga inhibitor: 0; NS1 function inh: -14%; SARS PLP yeast: 6%; Pf growth 48h: 15µM*

What do the screens show for `Cc1c(C)c2cc(Cl)c(OCc3nn[nH]n3)cc2oc1=O`?
Cycloheximide cs: 3; Shiga inhibitor: -14; NS1 function inh: inconclusive; Pf growth 96h: 19%; SARS PLP yeast: 6%; Pf growth 48h: 17%

What do the screens show for `Cc1ccc(C)c(NC(=O)C2COc3ccccc3O2)c1` (configuration not stated)?
Cycloheximide cs: 14*; Shiga inhibitor: 11; NS1 function inh: -10%; Pf growth 96h: inconclusive; SARS PLP yeast: -1%; Pf growth 48h: inconclusive

How did O=C(O)c1ccccc1NC(=O)C1CCCO1 (configuration not stated) do in these assays?
Cycloheximide cs: 23; Shiga inhibitor: -29; NS1 function inh: 6%; Pf growth 96h: 89%; Pf growth 48h: 6%

Results for Cc1cc(C)nc(/N=C(\N)Nc2ccc(S(=O)(=O)Nc3nccc(C)n3)cc2)n1 ?
Cycloheximide cs: -1; Shiga inhibitor: -7; NS1 function inh: 1%; Pf growth 96h: 4.1µM*; SARS PLP yeast: 0%; Pf growth 48h: 44%

Results for NC(=S)NCCCC(N)C(=O)O (configuration not stated) ?
NS1 function inh: -10%
